Test results taken from PubChem BioAssay AID1345085 (National Center for Advancing Translational Sciences (NCATS), 2018).
Records with an inconclusive call do not appear. Active and inactive are the calls of the source. The call rests on the fitted dose curve; in most records, active means well fitted cell-killing curve with a large enough effect; inconclusive means small, poorly fitted or top-dose-only effect, or effect the other way; inactive means no such curve, though single readings can be large or run the other way.

These compounds were tested on HeLa (assay: Confirmatory qHTS for gynecologic anti-cancer compounds from libraries of approved drugs and bioactive compounds). Conditions: gynecologic cancer cell panel viability, ATPlite luminescence, 48 h; series mostly up to 57.6 µM; activity change, negative = viability loss: at the top concentration.
How it was run: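 Cells (1,000/well) plated 16 h, then exposed 48 h at 37 °C to 11 concentrations (1:3) from 57.5 uM to 0.977 nM. Viability by ATPlite luminescence after 15 min; IC50 derived, with HEK 293T used for selectivity index.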
Further: nearly all actives have a fitted effect of over 55% in size.
On the % scale 0 is the no-effect control and ±100 the full control effect; potency means the concentration at half of the fitted maximal effect.

SMILES | Potency | activity change, negative = viability loss
Cc1sc2c(c1C)C(c1ccc(Cl)cc1)=NC(CC(=O)OC(C)(C)C)c1nnc(C)n1-2 (stereo not drawn) | 769 nM (active) | –
O=C(O)Cc1ccccc1 | – | 19.4% (inactive)
CCC(=O)O[C@H]1CC[C@H]2[C@@H]3CCC4=CC(=O)CC[C@]4(C)[C@H]3CC[C@]12C | 4320 nM (active) | –
C[C@H]1CCC/C=C/C2C[C@H](O)C[C@H]2[C@H](O)/C=C/C(=O)O1 (stereo partly drawn) | 172 nM (active) | –
C[C@]12CC[C@H]3[C@@H](CCC4=CC(=O)CC[C@@H]43)[C@@H]1CC[C@@H]2OC(=O)CCc1ccccc1 | 2730 nM (active) | –
CCNC(=O)C[C@@H]1N=C(c2ccc(Cl)cc2)c2cc(OC)ccc2-n2c(C)nnc21 | 1530 nM (active) | –
C=C(C)[C@H]1Cc2c(ccc3c2O[C@@H]2COc4cc(OC)c(OC)cc4[C@@H]2C3=O)O1 | 243 nM (active) | –
C/C=C(/C)C(=O)O[C@H]1C(C)=C2[C@H]([C@@H]1OC(=O)CCCCCCC)[C@@](C)(OC(C)=O)C[C@H](OC(=O)CCC)[C@@]1(O)[C@H]2OC(=O)[C@@]1(C)O | 61.1 nM (active) | –
